Bioassay records from PubChem BioAssay.
Sampled rows, rich in hits. Any-hit rate of the full collection: about 21%.
Giardia FBPA inh: blocks Giardia fructose-bisphosphate aldolase activity. A8B2U2. purified Giardia FBPA. AID 2451. Potency, µM (top dose mostly 59.6 µM), usual class: inhibitors. actives 0.71% (n = 290,000); note: nearly all actives have a fitted effect of over 55% in size
Target sequence (A8B2U2 whole entry, looked up): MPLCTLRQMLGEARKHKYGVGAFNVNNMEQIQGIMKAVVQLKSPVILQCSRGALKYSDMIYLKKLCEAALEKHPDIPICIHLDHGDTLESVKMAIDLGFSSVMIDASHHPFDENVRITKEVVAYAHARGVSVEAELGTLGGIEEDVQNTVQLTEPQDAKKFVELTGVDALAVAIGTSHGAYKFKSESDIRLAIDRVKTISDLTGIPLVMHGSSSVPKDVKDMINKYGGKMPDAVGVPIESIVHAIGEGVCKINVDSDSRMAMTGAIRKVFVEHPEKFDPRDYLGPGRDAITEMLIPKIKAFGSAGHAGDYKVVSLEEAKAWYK
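40 nM FBPA preincubated 10 min at RT with compound (up to 57.5 uM final), then substrate plus GAPDH/TPI/NAD/arsenate coupling and diaphorase/resazurin added. Fluorescence read after 20 min at RT, 525/598 nm.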
Pf growth 48h: P. falciparum growth inhibition at 48 hours (one generation). P. falciparum luciferase growth in erythrocytes, 48 h. Potency, µM (series often up to 28.7 µM), usual class: inhibitors. actives 5.9% (n = 310,000). AID 504832
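Compounds are pin-transferred into medium, infected erythrocytes (2% hematocrit, 0.1% parasitemia final) are added, and plates sit one parasite generation at 37 C in 5% CO2. Detection reagent is then added and luminescence measured.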
Shiga toxin inh: inhibitors of Shiga toxin in Vero cells. Vero cells, Shiga toxin protein synthesis inhibition reporter. inhibition, % at 38.7 µM. actives 9.2% (n = 290,000). AID 2315; in the data active = inhibition mostly above about 28%, no sharp cut-off; inactive = mostly below about 43%
Cycloheximide cs: counter-screen hit for Shiga toxin inhibitors, cycloheximide; actives 12% (n = 300,000); max response, %; cell reporter, cycloheximide protein synthesis inhibition counterscreen; in the data active = max response mostly above about 13%, no sharp cut-off; inactive = mostly below about 14%; note: read at 38.3 µM for the half of the compounds with a filed dose
Pf growth 96h: inhibits malaria parasite growth, 96 h; actives 6.9% (n = 320,000); AID 504834; P. falciparum luciferase reporter growth, 96 h; Potency, µM (top dose mostly 28.7 µM), most hits filed as inhibitors
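Compounds incubated with erythrocytes infected by luciferase-expressing P. falciparum (2% hematocrit, 0.05% parasitemia final) for 96 hours, 37 C in 5% CO2. Growth inhibition scored as decreased luciferase luminescence.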
NS1 function inh: inhibitors of influenza NS1 protein function; Potency, µM (titrated, usually from 46.1 µM); actives 0.4% (n = 270,000); AID 2326; calls by dose curve; note: actives are rising curves; nearly all actives have a fitted effect of over 50% in size
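Recovery from NS1-induced slow growth read by OD600 in budding yeast switched to galactose assay medium (pH 6.0, -URA) at 1:100 dilution. Compound 23 nl per well; the matching strain lacking NS1 serves as control.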
Numbers stand for hits; – = inactive; ? = inconclusive; · = no result shown; [ ] = another dose, or the depositor's remark. Unless noted, calls come from the whole dose curve; as a rule, active = well fitted curve in the direction sought with a large enough effect; inconclusive = small, poorly fitted or top-dose-only effect, or another doubt; inactive = no such curve, though single readings can be large; an effect the other way counts as inactive or inconclusive.

SMILES | Giardia FBPA inh | Pf growth 48h | Shiga toxin inh | Cycloheximide cs | Pf growth 96h | NS1 function inh
CCc1ccc(-c2cc(C)no2)cc1S(=O)(=O)NC(C)Cc1ccco1 (stereo unspecified) | – | – | – | – | – | –
Oc1ccccc1C1Nc2cccc3cccc(c23)N1 | – | 13µM | – | – | – | –
COc1ccccc1/C=N/NC1=NCCCCC1 | – | – | – | – | – | –
O=C(OCC(=O)N1CCOCC1)c1ccc2c(c1)OCCO2 | – | – | – | – | – | –
C=C(C)[C@]12C[C@@H](C)[C@@]34O[C@](Cc5ccccc5)(O[C@@H]1[C@@H]3C=C(COC(=O)Cc1ccc(O)c(OC)c1)C[C@]1(O)C(=O)C(C)=C[C@@H]41)O2 | – | · | – | – | · | ·
CC1C(=O)N2CCCc3cc(NC(=O)C(=O)NCCc4ccccc4)cc1c32 (stereo unspecified) | · | ? | · | · | 13µM | ·
N#Cc1c(/N=C/c2ccco2)sc2c1CCCCC2 | – | – | – | 35 | – | –
Cc1cc(C)c(C#N)c(OCC(=O)c2ccccc2)n1 | – | ? | – | 39.4 | – | –
Cc1ccsc1/C=N/Nc1nc(=O)[nH]nc1C | ? | ? | 112 | 34 | – | ·
Cc1ccc(C)c(N(CC(=O)Nc2cc(Cl)ccc2Oc2ccccc2)S(C)(=O)=O)c1 | – | ? | – | – | 14.7µM | ?
Clc1ccccc1CN1CCN(/N=C/C=C\c2ccco2)CC1 | – | – | 69 | 16 | – | –
CN(C)c1ccc(/C=N\NC(=O)CC#N)cc1 | – | – | 35 | – | – | ·
COC(=O)[C@@]12CCCN1[C@H](c1ccc(SC3CCCCC3)cc1)[C@H]1C(=O)N(C)C(=O)[C@H]12 | · | 10µM | · | · | ? | ·
O=C(CCCN1C(=O)c2cccc3cccc(c23)C1=O)NC1CCS(=O)(=O)C1 (stereo unspecified) | – | ? | – | – | 12µM | –
c1cc(-n2nnc3cnccc32)ccn1 | – | – | – | – | – | –
CN(c1ccccc1C(=O)N1CCN(c2ccccc2F)CC1)S(=O)(=O)c1ccccc1 | · | – | – | – | 10.4µM | –
O=C(/C=C/c1ccco1)N(Cc1ccccc1F)C1CCS(=O)(=O)C1 (stereo unspecified) | – | – | – | – | ? | –
O=C(c1noc2c1CCCC2)N1CCCC(N2CCN(c3ccccc3F)CC2)C1 (stereo unspecified) | · | ? | – | – | ? | –
CNc1cc(-n2nc(C)cc2-c2ccccc2)ncn1 | – | · | – | – | – | –
COc1ccccc1C/C(N)=N/OC(=O)c1cccc([N+](=O)[O-])c1C | – | 9.3µM | – | 15 | – | –
Cc1cc(=O)oc2cc(OCC(=O)NC3CCCC3)ccc12 | – | – | – | – | – | –
COc1ccccc1OCC(=O)N/N=C1\CCc2ccccc21 | – | – | 92.3 | 38.1 | · | –
Cc1ccccc1-c1nnc(-c2ccccc2)o1 | – | – | 95 | 35 | ? | –
COc1ccc(CC(NC(C)=O)C(=O)NC2CCN(c3nnnn3-c3ccccc3)CC2)cc1 (stereo unspecified) | – | – | – | – | – | –
CC(=O)Nc1ccc(/C=C/c2ccc3cccc([N+](=O)[O-])c3n2)cc1 | – | – | 75 | 23 | ? | –
SMILES | Giardia FBPA inh | Pf growth 48h | Shiga toxin inh | Cycloheximide cs | Pf growth 96h | NS1 function inh
COc1ccc(S(=O)(=O)Nc2cc3c4c(oc3c3ccccc23)CCCC4=O)cc1 | – | · | – | – | 9.3µM | –
C=C(C)C(=O)Nc1ccc2c(c1)OCCOCCOCCO2 | – | – | – | – | – | –
CCCc1cc(C(=O)N2CCN(C(c3ccccc3)c3ccccc3)CC2)no1 | – | 12µM | – | – | ? | –
CCc1cccc(C)c1NC(=O)C1CCCN1C(=O)NCc1ccccc1 (stereo unspecified) | – | – | – | – | – | –
Cc1[nH]nc(NNC(=O)c2ccccc2)c1[N+](=O)[O-] | – | – | – | – | – | –
COc1cc(/C=C2\SC(=S)N(NS(=O)(=O)c3ccccc3)C2=O)cc(OC)c1OC | – | 9.28µM | – | – | – | –
O=C(O)C(Cc1ccccc1)N1C(=O)/C(=C/c2cccs2)SC1=S (stereo unspecified) | – | – | – | – | 10.4µM | –
CCOC(=O)c1c(NC(=O)CSc2nnc(-c3c[nH]c4ccccc34)n2CC)sc2c1CCCC2 | – | ? | – | – | 12µM | ?
COc1cc2c(cc1NC(=O)C(C)Sc1nc3ccccc3n1C)oc1ccccc12 (stereo unspecified) | – | 11.7µM | – | – | 7.38µM | –
CC1CCN(c2cc(C#N)c(C#N)cc2[N+](=O)[O-])CC1 | – | – | – | – | – | –
Cc1ccc(NC(=S)N(CCCN2CCOCC2)Cc2cccnc2)cc1C | – | – | – | – | – | –
O=C(Nc1c(-c2ccccc2)nc2ccccn12)c1ccccc1F | – | · | – | – | – | –
C=CCN(c1ccccc1)S(=O)(=O)c1cccc(C(=O)NCC(c2cccs2)N2CCOCC2)c1 (stereo unspecified) | · | 10µM | · | · | ? | ·
Cc1ccc(C(=O)Nc2cccc(C(=O)O)c2)cc1S(=O)(=O)N1CCCCC1 | – | – | 132 | 87 | – | ?
COc1cc(SC)ccc1C(=O)NCC1CCCCC1 | – | ? | 75 | 28 | ? | –
CCCCOC(=S)NC(=O)c1sc2ccccc2c1Cl | – | – | – | – | – | –
O=C(Nc1ccc(Cl)cc1)Nc1ccccc1C(=O)O | – | – | – | 23 | – | –
CC(=O)Nc1ccc(NC(=O)CCn2cnnn2)cc1 | – | – | – | – | – | ·
O=C1/C(=C/c2cccnc2)CCc2c1[nH]c1ccccc21 | – | – | 67.9 | 47.7 | ? | –
COc1ccc(CN(C(=O)c2ccccc2OC)C2CCS(=O)(=O)C2)cc1 (stereo unspecified) | – | ? | – | – | – | –
CN(CC(=O)NCC1CCCCC1)CC(=O)Nc1ccccc1Br | · | – | · | · | ? | ·
CC(/C=C/c1ccc(C)o1)=C\C(=O)O | – | – | – | – | – | –
COc1ccc(C(NC(=O)CC(C)C)c2c(O)ccc3ccccc23)cc1 (stereo unspecified) | – | ? | – | – | – | –
COc1ccc([C@@H]2CC(=O)c3c(O)cc(O[C@@H]4O[C@H](CO)[C@@H](O)[C@H](O)[C@H]4OC4O[C@@H](C)[C@H](O)[C@@H](O)[C@H]4O)cc3O2)cc1O (stereo partly specified) | – | · | – | – | · | ·
O=C(CN1CCOCC1)Nc1nc(-c2ccc(Cl)cc2)cs1 | – | · | – | – | – | –
Cc1nn(Cc2ccc(F)cc2)c(C)c1NC(=O)c1cc2ncc(Br)cn2n1 | – | – | – | – | – | –
